Test results taken from PubChem BioAssay AID686978 (National Center for Advancing Translational Sciences (NCATS), 2013).
About 64,000 (15%) of roughly 420,000 compounds were called active. Another 27% or so got no clear call; they are omitted. Not all results are given here. Values without a mark were called inactive. Calls come from the whole dose curve; as a rule, active = well fitted inhibition curve with a large enough effect; inconclusive = small, poorly fitted or top-dose-only effect; inactive = flat fitted curve, though single readings scatter.

Test: qHTS for Inhibitors of human tyrosyl-DNA phosphodiesterase 1 (TDP1): qHTS in cells in absence of CPT; note: nearly all actives have a fitted effect of over 55% in size
Settings: DT40 Tdp1-/- hTDP1 cells, no CPT, ATP luminescence, 48 h; activity change, negative = growth inhibition: at 46.2 µM (top of the series)
Summary of the method: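 DT40 Tdp1-/-;hTDP1 cells, no CPT (DMSO vehicle only), 400 cells/well; compounds pin-transferred; ≥48 hr, 37 °C; CellTiter-Glo 30 min RT dark, luminescence read.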
% is set by controls: 0 for no effect and ±100 for the full control effect; potency is the fitted concentration of half-maximal effect.

Going from O=C(Cn1cnc2ccccc2c1=O)NCC1COc2ccccc2O1 (stereo unspecified) to O=C(COC(=O)c1ccc(F)cc1)NCC1COc2ccccc2O1 (stereo unspecified), the “activity change, negative = growth inhibition” value falls from 0.328% to -12.8%.

Going from CC(C)c1ccc(NC(=S)NNc2ccc(Cl)c(C(=O)O)c2)cc1 to Cc1nc2cc(NC(=O)NCc3ccccc3)ccc2o1, the “activity change, negative = growth inhibition” value falls from 10.6% to -13.9%.

Compared with O=C(COC(=O)C1CC2C=CC1C2)Nc1ccccc1 (stereo unspecified), O=C(COC(=O)c1ccco1)Nc1ccc(Cl)cn1 is higher in “activity change, negative = growth inhibition” value: -6.05% for the first, 6.19% for the second.

Going from CCN1C(=O)C(=O)N(CC(=O)Nc2cc(C)ccc2C)C1=O to COc1cc(Cl)c(C)cc1NC(=O)CSc1nnc(-c2cccnc2)n1Cc1ccco1, the “activity change, negative = growth inhibition” value falls from 1.3% to -22.2%.

Going from O=P(c1ccc2c(c1)OCCO2)(N1CCOCC1)N1CCOCC1 to CN1CCN(C(=O)CCc2nc(-c3ccc(Cl)cc3)no2)CC1, the “activity change, negative = growth inhibition” value falls from -2.59% to -11.7%.

First: COC(=O)C(C)Oc1ccc2c(c1)O/C(=C\c1cccc(Br)c1)C2=O (stereo unspecified)
Second: COc1ccc(S(=O)(=O)N(CC(=O)NCc2ccco2)c2ccc(F)cc2)cc1
The “activity change, negative = growth inhibition” value of the first is lower: -24.3% for the first, -16% for the second.

First: O=C(COC(=O)Cc1ccc(Br)cc1)Nc1c(F)c(F)c(F)c(F)c1F
Second: O=C(CCn1c(SCC(=O)c2ccccc2)nc2ccccc2c1=O)NCc1ccc(F)cc1
The “activity change, negative = growth inhibition” value of the first is higher: 14.3% for the first, -5.7% for the second.

Compared with CC1(C)CC(=O)C(C=NCc2cccnc2)=C(O)C1, Cc1c(C=O)n(C)n(-c2ccccc2)c1=O is higher in “activity change, negative = growth inhibition” value: -7.35% for the first, -0.628% for the second.

Going from N=c1c2c3c(sc2ncn1N)CCCCC3 to Cc1cc2c3ccccc3[nH]c(=O)n2n1, the “activity change, negative = growth inhibition” value falls from 19.2% to -23.3%.

First: C=CCN(C(=O)Nc1ccc2c(c1)nc(C)n2C)c1ccccc1
Second: O=c1ccn(Cc2ccccc2Cl)cc1
The “activity change, negative = growth inhibition” value of the first is higher: -6.75% for the first, -7.73% for the second.

First: N#CCCn1cnc2ccccc21
Second: O=C(CSc1nnc(-c2cnccn2)n1Cc1ccco1)c1ccc(Cl)c(Cl)c1
The “activity change, negative = growth inhibition” value of the first is higher: -13.7% for the first, -17.7% for the second.

First: CC(=O)NS(=O)(=O)c1ccc(NC(=O)C2C3C=CC(C3)C2C(=O)O)cc1 (stereo unspecified)
Second: COc1ccc(N2CCN(C(=O)CCc3nc(-c4ccc(C)cc4)no3)CC2)cc1
The “activity change, negative = growth inhibition” value of the first is higher: 0.129% for the first, -22.3% for the second.

For CCCCC(O)C1=C[N+](=O)CC=C1 (stereo unspecified), the “activity change, negative = growth inhibition” value was -15.5%.

With c1ccc2c(c1)OCC(CNc1ncnc3nc[nH]c13)O2 (stereo unspecified) the Potency was 13 µM (active).
For CC(C)c1ccc(NC(=S)NC2CC3C=CC2C3)cc1 (stereo unspecified), the Potency was 29.1 µM (active).
With COC(=O)Cc1ccc(N(Cc2ccccc2F)S(=O)(=O)c2ccc(Br)cc2)cc1 the Potency was 20.6 µM (active).
With C=CCN(C(=O)Nc1ccc2oc(C)nc2c1)c1ccccc1 the Potency was 20.6 µM (active).
For O=C(CSc1nnc(-c2cccnc2)n1Cc1ccco1)c1ccc(Cl)cc1, the Potency was 25.9 µM (active).
For COc1ccc(-c2noc(CCC(=O)N3CCN(c4cccc(C)c4)CC3)n2)cc1, the Potency was 13 µM (active).
